Experimental data reported in PubChem BioAssay (NCATS).
Inconclusive results are not listed. Active and inactive are the calls of the source. Calls come from the whole dose curve; as a rule, active = well fitted curve in the direction sought with a large enough effect; inconclusive = small, poorly fitted or top-dose-only effect, or another doubt; inactive = no such curve, though single readings can be large; an effect the other way counts as inactive or inconclusive.

Tests used:
[1] = Quantitative High-Throughput drug screen in 47 multiple myeloma cell lines against the NCATS MIPE library collection: ARD_JJKsccE7 cell viability assay (AID 1918929)
In short: (§1)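 Approved and investigational drugs from MIPE 4.0 were added by pin tool to 500 cells per well. After 48 hours at 37C, ATP-based CellTiter-Glo luminescence indicated remaining viability.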

[2] = Quantitative High-Throughput drug screen in 47 multiple myeloma cell lines against the NCATS MIPE library collection: Karpas620_DSMZ cell viability assay (AID 1918959); note: nearly all actives have a fitted effect of over 30% in size
In short: (§2)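 Relative luminescence from CellTiter-Glo served as the viability signal, referenced to DMSO-treated (100%) and cell-free medium (0%) controls. Treatment lasted 48 hours at 37C with 500 cells per well.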

[3] = Quantitative High-Throughput drug screen in 47 multiple myeloma cell lines against the NCATS MIPE library collection: KMM1_JCRB cell viability assay (AID 1918960); note: nearly all actives have a fitted effect of over 30% in size
In short: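 Each line was plated at 500 cells/well and treated 48 h with library drugs. Viability came from CellTiter-Glo luminescence relative to DMSO and cell-free medium controls.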

[4] = Quantitative High-Throughput drug screen in 47 multiple myeloma cell lines against the NCATS MIPE library collection: Karpas417_ECACC cell viability assay (AID 1918961); settings: Karpas417 myeloma viability, CellTiter-Glo ATP luminescence, 48 h; viability (% of DMSO): at 45.8 µM (top of the series)
In short: as §2

[5] = Quantitative High-Throughput drug screen in 47 multiple myeloma cell lines against the NCATS MIPE library collection: KHM11_PLB cell viability assay (AID 1918962); note: nearly all actives have a fitted effect of over 35% in size
In short: as §2

[6] = Quantitative High-Throughput drug screen in 47 multiple myeloma cell lines against the NCATS MIPE library collection: JIM3_ECACC cell viability assay (AID 1918963; note: nearly all actives have a fitted effect of over 35% in size)
In short: as §2

[7] = Quantitative High-Throughput drug screen in 47 multiple myeloma cell lines against the NCATS MIPE library collection: JIM1_ECACC cell viability assay (AID 1918964)
In short: as §1

[8] = Quantitative High-Throughput drug screen in 47 multiple myeloma cell lines against the NCATS MIPE library collection: INA6_PLB cell viability assay (AID 1918965; note: nearly all actives have a fitted effect of over 55% in size)
In short: as §2

[9] = Quantitative High-Throughput drug screen in 47 multiple myeloma cell lines against the NCATS MIPE library collection: JJN3_DSMZ cell viability assay (AID 1918966; note: nearly all actives have a fitted effect of over 50% in size)
In short: as §1

[10] = Quantitative High-Throughput drug screen in 47 multiple myeloma cell lines against the NCATS MIPE library collection: H1112_PLB cell viability assay (AID 1918967; note: nearly all actives have a fitted effect of over 30% in size)
In short: as §1

[11] = Quantitative High-Throughput drug screen in 47 multiple myeloma cell lines against the NCATS MIPE library collection: Karpas25_ECACC cell viability assay (AID 1918968; note: nearly all actives have a fitted effect of over 35% in size)
In short: as §1

[12] = Quantitative High-Throughput drug screen in 47 multiple myeloma cell lines against the NCATS MIPE library collection: KMS12BM_JCRB cell viability assay (AID 1918971); note: nearly all actives have a fitted effect of over 35% in size
In short: (§3)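 qHTS of the MIPE 4.0 collection: 500 myeloma cells/well, 48 h drug exposure at 37C in 5% CO2, then CellTiter-Glo for 5 min at room temperature before luminescence reading.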

[13] = Quantitative High-Throughput drug screen in 47 multiple myeloma cell lines against the NCATS MIPE library collection: KMS12PE_JCRB cell viability assay (AID 1918972); note: nearly all actives have a fitted effect of over 30% in size
In short: as §2

[14] = Quantitative High-Throughput drug screen in 47 multiple myeloma cell lines against the NCATS MIPE library collection: KMS20_JCRB cell viability assay (AID 1918973); note: nearly all actives have a fitted effect of over 45% in size
In short: as §1

[15] = Quantitative High-Throughput drug screen in 47 multiple myeloma cell lines against the NCATS MIPE library collection: KMS21BM_JCRB cell viability assay (AID 1918974); settings: ATP luminescence, 48 h; viability: at 45.8 µM (top of the series)
In short: as §1

[16] = Quantitative High-Throughput drug screen in 47 multiple myeloma cell lines against the NCATS MIPE library collection: KMS26_JCRB cell viability assay (AID 1918975); note: nearly all actives have a fitted effect of over 45% in size
In short: as §3

[17] = Quantitative High-Throughput drug screen in 47 multiple myeloma cell lines against the NCATS MIPE library collection: MMM1_PLB cell viability assay (AID 1918976); note: nearly all actives have a fitted effect of over 35% in size
In short: (§4)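 Readout: median RLU from CellTiter-Glo after 5 min at room temperature. Preceding step was 48 h drug treatment of 500 cells/well at 37 °C, 5% CO2, with DMSO-only and media-only control wells.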

[18] = Quantitative High-Throughput drug screen in 47 multiple myeloma cell lines against the NCATS MIPE library collection: MOLP8_DSMZ cell viability assay (AID 1918977); note: nearly all actives have a fitted effect of over 45% in size
In short: as §4

[19] = Quantitative High-Throughput drug screen in 47 multiple myeloma cell lines against the NCATS MIPE library collection: NCIH929_DSMZ cell viability assay (AID 1918978); note: nearly all actives have a fitted effect of over 35% in size
In short: as §4

[20] = Quantitative High-Throughput drug screen in 47 multiple myeloma cell lines against the NCATS MIPE library collection: KMS27_JCRB cell viability assay (AID 1918970); settings: KMS27 myeloma cells, CellTiter-Glo ATP viability, 48 h; viability (% of DMSO): at 45.8 µM (top of the series); note: nearly all actives have a fitted effect of over 30% in size
In short: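 Each line is seeded at 500 cells per well and treated with library compounds for 48 hours under 37 °C, 5% CO2. CellTiter-Glo is then added for 5 min at room temperature before median relative luminescence is recorded.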
Potency is the fitted concentration of half-maximal effect.

Cc1cnc(Nc2ccc(N3CCN(C)CC3)cc2)nc1Nc1cccc(S(=O)(=O)NC(C)(C)C)c1
Potency [1]: 0.59 µM (active) | Potency [2]: 3.72 µM (active) | Potency [3]: 1.66 µM (active) | Potency [4]: 0.372 µM (active) | Potency [5]: 1.87 µM (active) | Potency [6]: 3.72 µM (active) | Potency [7]: 0.662 µM (active) | Potency [8]: 0.418 µM (active) | Potency [9]: 2.96 µM (active) | Potency [10]: 5.9 µM (active) | Potency [11]: 1.66 µM (active) | Potency [12]: 2.64 µM (active) | Potency [13]: 1.66 µM (active) | Potency [14]: 7.43 µM (active) | Potency [15]: 0.148 µM (active) | Potency [16]: 6.62 µM (active) | Potency [17]: 2.96 µM (active) | Potency [18]: 2.09 µM (active) | Potency [19]: 2.35 µM (active)

Cn1cc(CNCC2CCN(c3ncc(C(=O)NO)cn3)CC2)c2ccccc21
Potency [1]: 0.0526 µM (active) | Potency [2]: 0.105 µM (active) | Potency [3]: 0.0418 µM (active) | Potency [4]: 0.0166 µM (active) | Potency [5]: 0.0662 µM (active) | Potency [6]: 0.132 µM (active) | Potency [7]: 0.0743 µM (active) | Potency [9]: 0.0296 µM (active) | Potency [10]: 0.0332 µM (active) | Potency [11]: 0.0118 µM (active) | Potency [20]: 0.0166 µM (active) | Potency [12]: 0.0235 µM (active) | Potency [13]: 0.0372 µM (active) | Potency [16]: 0.0166 µM (active) | Potency [17]: 0.0418 µM (active) | Potency [18]: 0.0132 µM (active) | Potency [19]: 0.0209 µM (active)

NC(=O)N1CCC(CC(=O)N2CCC([C@H]3c4ncc(Br)cc4CCc4cc(Cl)cc(Br)c43)CC2)CC1
Potency [1]: 2.09 µM (active) | Potency [2]: 14.8 µM (active) | Potency [3]: 18.7 µM (active) | Potency [4]: 10.5 µM (active) | Potency [5]: 0.0372 µM (active) | Potency [6]: 18.7 µM (active) | Potency [7]: 5.9 µM (active) | Potency [8]: 7.43 µM (active) | Potency [9]: 16.6 µM (active) | Potency [10]: 10.5 µM (active) | Potency [11]: 14.8 µM (active) | Potency [12]: 18.7 µM (active) | Potency [13]: 11.8 µM (active) | Potency [15]: 13.2 µM (active) | Potency [16]: 20.9 µM (active) | Potency [17]: 16.6 µM (active)

N#Cc1cc(NC(=O)Nc2nnc(-c3ccncc3)s2)ccc1-c1cn[nH]c1
Potency [1]: inactive | Potency [2]: inactive | Potency [3]: inactive | Potency [4]: inactive | Potency [5]: inactive | Potency [6]: inactive | Potency [7]: inactive | Potency [8]: inactive | Potency [10]: inactive | Potency [11]: inactive | Potency [16]: inactive | Potency [17]: 3.32 µM (active) | Potency [19]: inactive

COc1cc(C(=O)NC2CCN(C)CC2)ccc1Nc1ncc2c(n1)N(C1CCCC1)CCC(=O)N2C(C)C
Potency [1]: 18.7 µM (active) | Potency [2]: 23.5 µM (active) | Potency [3]: 16.6 µM (active) | Potency [4]: 13.2 µM (active) | Potency [5]: 14.8 µM (active) | Potency [6]: 20.9 µM (active) | Potency [7]: 5.9 µM (active) | Potency [8]: 3.72 µM (active) | Potency [9]: 8.33 µM (active) | Potency [10]: 23.5 µM (active) | Potency [11]: 20.9 µM (active) | Potency [20]: 5.9 µM (active) | Potency [13]: 13.2 µM (active) | Potency [14]: 16.6 µM (active) | Potency [15]: 3.72 µM (active) | Potency [19]: 10.5 µM (active)

COc1cc(CCc2cc(NC(=O)c3ccc(N4C[C@@H](C)N[C@@H](C)C4)cc3)n[nH]2)cc(OC)c1
Potency [1]: 16.6 µM (active) | Potency [2]: 20.9 µM (active) | Potency [3]: 18.7 µM (active) | Potency [4]: 2.35 µM (active) | Potency [5]: 9.35 µM (active) | Potency [6]: 14.8 µM (active) | Potency [7]: 2.35 µM (active) | Potency [8]: 9.35 µM (active) | Potency [10]: 11.8 µM (active) | Potency [11]: 16.6 µM (active) | Potency [20]: 18.7 µM (active) | Potency [12]: 11.8 µM (active) | Potency [13]: 16.6 µM (active) | Potency [14]: 4.69 µM (active) | Potency [16]: 20.9 µM (active) | Potency [17]: 16.6 µM (active) | Potency [19]: 10.5 µM (active)

CC(C=CC(=O)NO)=C[C@@H](C)C(=O)c1ccc(N(C)C)cc1
Potency [1]: 0.264 µM (active) | Potency [2]: 0.418 µM (active) | Potency [3]: 0.209 µM (active) | Potency [4]: 0.105 µM (active) | Potency [5]: 0.372 µM (active) | Potency [6]: 0.743 µM (active) | Potency [7]: 0.296 µM (active) | Potency [9]: 0.187 µM (active) | Potency [10]: 0.372 µM (active) | Potency [11]: 0.264 µM (active) | Potency [20]: 0.264 µM (active) | Potency [12]: 0.264 µM (active) | Potency [13]: 0.235 µM (active) | Potency [14]: 0.148 µM (active) | Potency [15]: 0.166 µM (active) | Potency [16]: 0.264 µM (active) | Potency [17]: 0.187 µM (active) | Potency [18]: 0.0935 µM (active) | Potency [19]: 0.296 µM (active)

C[C@@]12C(=O)OC(=O)[C@@]1(C)C1CCC2O1
Potency [1]: 1.66 µM (active) | Potency [2]: 2.96 µM (active) | Potency [3]: 0.743 µM (active) | Potency [4]: 2.96 µM (active) | Potency [5]: 2.35 µM (active) | Potency [6]: 1.87 µM (active) | Potency [7]: 0.662 µM (active) | Potency [8]: 2.64 µM (active) | Potency [9]: 0.662 µM (active) | Potency [10]: 3.72 µM (active) | Potency [11]: 1.18 µM (active) | Potency [20]: 2.09 µM (active) | Potency [12]: 1.66 µM (active) | Potency [13]: 1.87 µM (active) | Potency [16]: 2.09 µM (active) | Potency [17]: 1.87 µM (active) | Potency [18]: 3.72 µM (active) | Potency [19]: 2.64 µM (active)

CC(=O)[C@]1(O)Cc2c(O)c3c(c(O)c2[C@@H](O[C@H]2C[C@H](N)[C@@H](O)[C@H](C)O2)C1)C(=O)c1ccccc1C3=O
Potency [1]: 3.32 µM (active) | Potency [2]: 2.09 µM (active) | Potency [3]: 2.35 µM (active) | Potency [4]: 2.35 µM (active) | Potency [5]: 0.296 µM (active) | Potency [7]: 1.18 µM (active) | Potency [8]: 0.0935 µM (active) | Potency [9]: 0.209 µM (active) | Potency [10]: 0.187 µM (active) | Potency [11]: 0.148 µM (active) | Potency [20]: 1.18 µM (active) | Potency [12]: 0.235 µM (active) | Potency [13]: 2.09 µM (active) | Potency [14]: 0.105 µM (active) | Potency [16]: 0.264 µM (active) | Potency [17]: 0.148 µM (active) | Potency [18]: 0.132 µM (active) | Potency [19]: 0.166 µM (active)
